How the values were obtained:
Test in all cases: DAPPL (digital affinity profiling via proximity ligation, sequencing); 10 mM Tris-HCl pH 7.5, 50 mM NaCl, 1 mM DTT, 4% glycerol, room temperature, 30 min; GST-TFs on glutathione beads, 16-mer random dsDNA library, 0.1% formaldehyde crosslink after washing; high values mean tight binding
Conditions in all cases: protein: recombinant; tags: N-terminal GST; dsDNA, one strand shown
FLI1 = target: T1, FLI1 (Homo sapiens, UniProt Q01543 1-452)
T1 sequence: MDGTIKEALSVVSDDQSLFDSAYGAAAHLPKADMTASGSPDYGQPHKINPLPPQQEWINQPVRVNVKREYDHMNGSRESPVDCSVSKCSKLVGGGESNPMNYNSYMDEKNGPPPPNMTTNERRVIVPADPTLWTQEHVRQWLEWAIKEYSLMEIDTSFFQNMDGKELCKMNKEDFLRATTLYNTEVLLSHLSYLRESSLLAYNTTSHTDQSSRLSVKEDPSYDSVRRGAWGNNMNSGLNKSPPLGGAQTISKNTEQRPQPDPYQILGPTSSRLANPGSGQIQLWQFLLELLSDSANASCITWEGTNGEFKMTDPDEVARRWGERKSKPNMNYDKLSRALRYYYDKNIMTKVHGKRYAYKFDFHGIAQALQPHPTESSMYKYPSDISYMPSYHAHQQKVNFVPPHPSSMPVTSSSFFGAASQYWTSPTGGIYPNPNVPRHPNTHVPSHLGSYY
Outline: (§1)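 Pools were built from human transcription factors expressed in yeast as GST fusions, captured on glutathione beads and DNA-barcoded, along with a tag-only sample. Incubation with 200 nmole of a 16-mer random double-stranded DNA library lasted 30 min at room temperature in Tris/NaCl/DTT/glycerol buffer, and was followed by washing, 0.1% formaldehyde crosslinking, proximity ligation, PCR amplification and Illumina NextSeq500 sequencing. Binding signal is the quotient of each hexamer's read frequency for a factor and its frequency for the tag-only sample.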

ELK1 = target: T2, ELK1 (Homo sapiens, UniProt P19419 1-428)
T2 sequence: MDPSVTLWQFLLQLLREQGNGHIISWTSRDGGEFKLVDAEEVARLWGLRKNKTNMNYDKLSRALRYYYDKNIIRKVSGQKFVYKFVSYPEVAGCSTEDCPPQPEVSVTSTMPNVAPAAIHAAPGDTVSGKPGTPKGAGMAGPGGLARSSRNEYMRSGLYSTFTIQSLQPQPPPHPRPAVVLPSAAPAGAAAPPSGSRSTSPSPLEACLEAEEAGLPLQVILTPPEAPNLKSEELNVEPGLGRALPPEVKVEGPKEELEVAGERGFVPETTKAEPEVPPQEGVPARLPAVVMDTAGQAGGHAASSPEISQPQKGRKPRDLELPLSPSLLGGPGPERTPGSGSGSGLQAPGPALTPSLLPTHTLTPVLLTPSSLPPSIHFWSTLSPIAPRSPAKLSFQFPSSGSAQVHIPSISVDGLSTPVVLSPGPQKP
Outline: as §1

GABPA = target: T3, GABPA (Homo sapiens, UniProt Q06546 1-454)
T3 sequence: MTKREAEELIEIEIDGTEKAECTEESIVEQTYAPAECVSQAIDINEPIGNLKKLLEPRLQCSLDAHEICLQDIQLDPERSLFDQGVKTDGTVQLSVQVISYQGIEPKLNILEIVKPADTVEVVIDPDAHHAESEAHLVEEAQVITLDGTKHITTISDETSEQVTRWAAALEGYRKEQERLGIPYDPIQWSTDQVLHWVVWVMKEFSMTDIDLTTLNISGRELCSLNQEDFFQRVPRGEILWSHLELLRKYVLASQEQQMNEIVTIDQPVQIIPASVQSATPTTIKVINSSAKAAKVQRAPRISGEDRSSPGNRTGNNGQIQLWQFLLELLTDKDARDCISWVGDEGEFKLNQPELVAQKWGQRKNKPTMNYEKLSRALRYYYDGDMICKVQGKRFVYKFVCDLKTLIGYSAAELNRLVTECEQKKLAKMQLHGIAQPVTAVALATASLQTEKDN
Outline: as §1

ERG = target: T4, ERG (Homo sapiens, UniProt P11308 1-479)
T4 sequence: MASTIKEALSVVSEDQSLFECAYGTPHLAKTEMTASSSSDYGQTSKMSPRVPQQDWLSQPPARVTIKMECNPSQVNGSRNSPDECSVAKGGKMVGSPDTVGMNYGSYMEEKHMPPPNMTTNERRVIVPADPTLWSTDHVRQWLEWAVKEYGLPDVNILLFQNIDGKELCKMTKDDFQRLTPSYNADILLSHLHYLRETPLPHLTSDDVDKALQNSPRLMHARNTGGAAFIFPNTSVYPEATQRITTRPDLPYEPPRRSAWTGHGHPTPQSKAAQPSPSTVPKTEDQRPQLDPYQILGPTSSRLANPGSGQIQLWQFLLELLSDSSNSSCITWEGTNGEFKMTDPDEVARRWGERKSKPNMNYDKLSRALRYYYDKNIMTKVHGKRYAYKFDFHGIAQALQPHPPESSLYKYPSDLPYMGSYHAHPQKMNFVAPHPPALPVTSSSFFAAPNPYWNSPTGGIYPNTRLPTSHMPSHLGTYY
Outline: as §1

ELF1 = ELF1 (Homo sapiens, UniProt P32519 1-619)
Sequence of ELF1 (P32519 whole entry): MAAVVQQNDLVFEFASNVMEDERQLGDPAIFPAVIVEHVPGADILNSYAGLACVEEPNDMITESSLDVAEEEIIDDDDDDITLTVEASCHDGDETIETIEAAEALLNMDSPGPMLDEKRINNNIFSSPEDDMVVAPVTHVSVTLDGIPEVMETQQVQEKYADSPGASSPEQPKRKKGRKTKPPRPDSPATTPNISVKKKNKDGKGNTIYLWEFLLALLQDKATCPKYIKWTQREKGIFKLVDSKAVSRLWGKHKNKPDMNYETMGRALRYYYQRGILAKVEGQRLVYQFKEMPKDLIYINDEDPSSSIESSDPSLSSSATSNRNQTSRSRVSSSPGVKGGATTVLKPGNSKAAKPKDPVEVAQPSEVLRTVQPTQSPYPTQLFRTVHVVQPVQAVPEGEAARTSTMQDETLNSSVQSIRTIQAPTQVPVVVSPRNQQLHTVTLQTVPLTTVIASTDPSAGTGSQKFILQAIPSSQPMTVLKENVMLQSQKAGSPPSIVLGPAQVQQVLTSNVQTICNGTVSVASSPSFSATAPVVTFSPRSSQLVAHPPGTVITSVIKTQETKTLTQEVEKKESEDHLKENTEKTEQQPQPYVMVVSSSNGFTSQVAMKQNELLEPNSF
Outline: as §1

EHF = target: T5, EHF (Homo sapiens, UniProt Q9NZC4 1-300)
T5 sequence: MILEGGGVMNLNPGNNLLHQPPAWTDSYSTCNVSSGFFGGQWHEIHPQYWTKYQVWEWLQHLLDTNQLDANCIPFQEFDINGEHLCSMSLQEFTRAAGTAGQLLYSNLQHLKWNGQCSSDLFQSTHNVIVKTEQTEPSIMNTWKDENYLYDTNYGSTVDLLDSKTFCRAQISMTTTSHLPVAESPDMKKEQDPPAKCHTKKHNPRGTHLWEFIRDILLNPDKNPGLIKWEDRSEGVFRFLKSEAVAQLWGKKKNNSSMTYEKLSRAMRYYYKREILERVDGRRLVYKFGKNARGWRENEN
Outline: as §1

SPI1 = SPI1 (Homo sapiens, UniProt P17947 1-270)
Outline: as §1

SPIB = SPIB (Homo sapiens, UniProt Q01892 1-262)
Sequence of SPIB (Q01892 whole entry): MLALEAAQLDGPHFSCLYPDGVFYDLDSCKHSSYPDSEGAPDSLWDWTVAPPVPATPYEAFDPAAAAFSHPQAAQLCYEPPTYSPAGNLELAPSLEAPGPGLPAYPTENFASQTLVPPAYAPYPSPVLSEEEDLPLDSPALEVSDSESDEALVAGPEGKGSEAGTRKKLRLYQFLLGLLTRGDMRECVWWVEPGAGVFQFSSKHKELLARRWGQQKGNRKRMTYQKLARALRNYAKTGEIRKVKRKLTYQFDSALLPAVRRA
Outline: as §1

ELK3 = target: T6, ELK3 (Homo sapiens, UniProt P41970 1-407)
T6 sequence: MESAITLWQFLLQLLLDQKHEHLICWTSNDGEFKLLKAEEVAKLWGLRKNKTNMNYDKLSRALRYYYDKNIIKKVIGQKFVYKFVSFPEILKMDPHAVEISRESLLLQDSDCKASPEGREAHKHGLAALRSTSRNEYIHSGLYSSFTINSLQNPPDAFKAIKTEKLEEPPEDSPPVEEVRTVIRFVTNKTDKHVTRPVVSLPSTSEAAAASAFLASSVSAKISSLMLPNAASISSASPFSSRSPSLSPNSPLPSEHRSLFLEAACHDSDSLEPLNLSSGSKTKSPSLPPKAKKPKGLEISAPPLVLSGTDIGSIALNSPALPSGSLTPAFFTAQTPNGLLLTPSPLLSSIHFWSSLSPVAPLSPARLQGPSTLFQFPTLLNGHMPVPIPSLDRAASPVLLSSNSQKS
Outline: as §1

| Sequence | binding signal (FLI1) | binding signal (ELK1) | binding signal (GABPA) | binding signal (ERG) | binding signal (ELF1) | binding signal (EHF) | binding signal (SPI1) | binding signal (SPIB) | binding signal (ELK3) |
| --- | --- | --- | --- | --- | --- | --- | --- | --- | --- |
| CACTCA | 1.06 fold enrichment (6-mer frequency, TF over GST control) | 1.17 fold enrichment (6-mer frequency, TF over GST control) | 1.25 fold enrichment (6-mer frequency, TF over GST control) | 1.16 fold enrichment (6-mer frequency, TF over GST control) | 1.24 fold enrichment (6-mer frequency, TF over GST control) | 1.19 fold enrichment (6-mer frequency, TF over GST control) | 1.08 fold enrichment (6-mer frequency, TF over GST control) | 1.21 fold enrichment (6-mer frequency, TF over GST control) | 1.19 fold enrichment (6-mer frequency, TF over GST control) |
| CAACCA | 1.15 fold enrichment (6-mer frequency, TF over GST control) | 1.15 fold enrichment (6-mer frequency, TF over GST control) | 1.12 fold enrichment (6-mer frequency, TF over GST control) | 1.03 fold enrichment (6-mer frequency, TF over GST control) | 1.15 fold enrichment (6-mer frequency, TF over GST control) | 1.13 fold enrichment (6-mer frequency, TF over GST control) | 1.11 fold enrichment (6-mer frequency, TF over GST control) | 1.06 fold enrichment (6-mer frequency, TF over GST control) | 1.18 fold enrichment (6-mer frequency, TF over GST control) |
| CTACAA | 1.17 fold enrichment (6-mer frequency, TF over GST control) | 1.13 fold enrichment (6-mer frequency, TF over GST control) | 1.2 fold enrichment (6-mer frequency, TF over GST control) | 1.08 fold enrichment (6-mer frequency, TF over GST control) | 1.13 fold enrichment (6-mer frequency, TF over GST control) | 1.14 fold enrichment (6-mer frequency, TF over GST control) | 1.09 fold enrichment (6-mer frequency, TF over GST control) | 1.15 fold enrichment (6-mer frequency, TF over GST control) | 1.03 fold enrichment (6-mer frequency, TF over GST control) |
| TTTACG | 1.39 fold enrichment (6-mer frequency, TF over GST control) | 1.28 fold enrichment (6-mer frequency, TF over GST control) | 1.34 fold enrichment (6-mer frequency, TF over GST control) | 1.26 fold enrichment (6-mer frequency, TF over GST control) | 1.26 fold enrichment (6-mer frequency, TF over GST control) | 1.3 fold enrichment (6-mer frequency, TF over GST control) | 1.33 fold enrichment (6-mer frequency, TF over GST control) | 1.23 fold enrichment (6-mer frequency, TF over GST control) | 1.27 fold enrichment (6-mer frequency, TF over GST control) |
| TTGCTA | 1.38 fold enrichment (6-mer frequency, TF over GST control) | 1.27 fold enrichment (6-mer frequency, TF over GST control) | 1.27 fold enrichment (6-mer frequency, TF over GST control) | 1.26 fold enrichment (6-mer frequency, TF over GST control) | 1.3 fold enrichment (6-mer frequency, TF over GST control) | 1.33 fold enrichment (6-mer frequency, TF over GST control) | 1.31 fold enrichment (6-mer frequency, TF over GST control) | 1.37 fold enrichment (6-mer frequency, TF over GST control) | 1.33 fold enrichment (6-mer frequency, TF over GST control) |
| TACAAA | 1.14 fold enrichment (6-mer frequency, TF over GST control) | 1.14 fold enrichment (6-mer frequency, TF over GST control) | 1.1 fold enrichment (6-mer frequency, TF over GST control) | 1.08 fold enrichment (6-mer frequency, TF over GST control) | 1.14 fold enrichment (6-mer frequency, TF over GST control) | 1.2 fold enrichment (6-mer frequency, TF over GST control) | 1.07 fold enrichment (6-mer frequency, TF over GST control) | 1.06 fold enrichment (6-mer frequency, TF over GST control) | 1.06 fold enrichment (6-mer frequency, TF over GST control) |
| TCCCAG | 1.05 fold enrichment (6-mer frequency, TF over GST control) | 1.09 fold enrichment (6-mer frequency, TF over GST control) | 1.08 fold enrichment (6-mer frequency, TF over GST control) | 1.07 fold enrichment (6-mer frequency, TF over GST control) | 1.08 fold enrichment (6-mer frequency, TF over GST control) | 1.1 fold enrichment (6-mer frequency, TF over GST control) | 1.11 fold enrichment (6-mer frequency, TF over GST control) | 1.08 fold enrichment (6-mer frequency, TF over GST control) | 1.11 fold enrichment (6-mer frequency, TF over GST control) |

Reference: publication PMC7862700, “An all-to-all approach to the identification of sequence-specific readers for epigenetic DNA modifications on cytosine”
